The results in this text go back to PubChem BioAssay (NCI).

The structures appear in SMILES notation. About 83,000 compounds went through this panel and 20% of them were active in at least one assay; those are over-represented in the sample as a whole.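 Step 1: grow cells in 96-well plates. Step 2: add test compound at a single concentration. Step 3: incubate 48 h. Step 4: record percent growth.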 Values without a mark were called inactive. The source made the active and inactive calls. How the source made its calls: active means growth percent below 10; inactive means the rest.

This assay relates to MDA-MB-468 breast. Kind of assay: NCI-60 one-dose screen, 48 h (100 = growth as untreated, 0 = no growth, -100 = all killed). Particulars: 10 µM unless noted.
For the molecule `Clc1ccc(Nc2nccc(Nc3ccc4[nH]ncc4c3)n2)cc1`, the growth was 33.6%.

As for `C=C[C@@H]1C[C@@H]2Cc3ccccc3N1O2`, the growth was 97.8%.

Regarding `CCOC(=O)CNS(=O)(=O)CC(=O)c1ccccc1`, the growth is 54.1%.

As for `COCCNc1ccc2c3c(cccc13)C(=O)N(CCN(C)C)C2=O`, the growth was 45.2%.

Turning to `O=C1Nc2ccc(Cl)cc2/C1=N/N=C/c1c[nH]c2ccccc12`, the growth is 98.7%.

On to `O=C(CSc1nnc(-c2ccc(Cl)cc2)n1-c1ccccc1)Nc1ccc(Cl)cc1`, for which the growth was 4.06% (active).

Take `COc1cc2nc(-c3cnc(N(C)C)nc3)nc(NC3CCN(Cc4ccccc4)CC3)c2cc1OC`: the growth is -72.1% (active).

For `Cc1cccc2c(=O)c3c(sc12)c(N1CCNCC1)nc1ccccc13`, the growth was 65.4%.

Turning to `CCN(CC)c1ccc(/C=N\NC(=O)/C=C/C=C/c2ccc3c(c2)OCO3)c(O)c1`, the growth was 13.4%.

Regarding `c1ccc(Nc2nc3c(s2)CCc2c[nH]cc2-3)nc1`, the growth is 83.6%.

Consider `COc1cc(C2CC(C3C(=O)N(C)C(=O)N(C)C3=O)=NN2C=O)cc(OC)c1OC` (stereo not given), for which the growth is 103%.

Take `Cc1nc2ccccc2c(/C=C/c2ccc(Cl)cc2)c1C(=O)/C=C/c1ccc(C(F)(F)F)cc1`: the growth is -65.8% (active).

On to `N#CC(=S)Nc1ccc(Cl)c(Cl)c1`, for which the growth was -5.08% (active).

For the molecule `CCN1C(=O)N(CC)C2Nn3c(s/c(=C4\C(=O)N(C5CCCC5)c5ccccc54)c3=O)=NC21` (stereo not given), the growth is 11%.

`CN(C)c1ccc(/C=C/c2cc[n+](C)c(/C=C/c3ccc(N(C)C)cc3)c2)cc1`: the growth is -12.7% (active).

With `Cn1c(C(N)=O)cc2c1-c1nc(NC3CCCCC3)ncc1CCC2`, the growth is 93.7%.

`c1ccc(-c2oc(-c3ccccc3)c3ccccc23)cc1`: the growth is 109%.

With `CN(C)c1cccc2c(S(=O)(=O)/N=C(\N)Nc3nc4ccccc4s3)cccc12`, the growth was -8.02% (active).

Turning to `O=C(/C=C1\C(=O)N(Cc2ccc([N+](=O)[O-])cc2)c2ccccc21)c1ccc(OCCN2CCCC2)cc1`, the growth was 59.4%.

Consider `CCCCNC(=O)CC1=C(C)/C(=C/c2[nH]c(-c3ccc[nH]3)cc2OC)N=C1C`, for which the growth was 37.9%.

Consider `C[n+]1c(-c2ccccc2)c2cc(N)ccc2c2ccccc21`, for which the growth is -15.4% (active).

In the case of `COc1ccc(CNC(=O)COc2ccc(/C=N/Nc3nc4ccccc4s3)cc2)cc1`, the growth is 28.3%.

Turning to `Nc1nc(Nc2cccc(F)c2)nc2ccccc12`, the growth was 8.81% (active).

Consider `CN(C)c1ccc(N2Cc3ccccc3OC3=C2C(=O)c2c(O)ccc(O)c2C3=O)cn1`, for which the growth was -59.4% (active).

In the case of `Cc1[nH]c(C(=O)Nc2cccc(OC3CCNCC3)c2)c(Cl)c1Cl`, the growth is 40.9%.

Consider `Cc1cccc(C)c1NCc1nc(-c2ccccc2)n[nH]1`, for which the growth was 122%.

Consider `CC(C)CNc1nc(N=[N+]=[N-])nc(NCC(C)C)n1`, for which the growth is 59.7% [100 µM].

For `O=C(O)C(Cc1ccccc1)C(=O)O`, the growth is 82.4%.

Regarding `COc1ccc(/C=C2\COc3ccc(O)c(O)c3C2=O)c(OC)c1`, the growth is 27.9%.

As to `CCN(CC)c1nc(SCC(=O)Nc2nc3ccc(C)cc3s2)nc(-c2ccccc2)c1C#N`, the growth is 86.7%.

Regarding `CCCCCCCCCCCCCCCCCCOP(=O)(O)O`, the growth is 108%.

As for `CNC(=O)c1cc(Oc2ccc3nc(NC(C)=O)sc3c2)ccn1`, the growth is 100%.

For the molecule `ON=C(C1CCCCC1)C1CCCCC1`, the growth was 105%.

With `O=C(CC1Sc2ccccc2NC1=O)NNc1cccc(Cl)c1Cl` (stereo not given), the growth is 95.2%.

In the case of `CC(=O)ON=C1C=CC(=C(C#N)c2ccccc2)C=C1`, the growth is 19%.

For the molecule `O=[N+]([O-])c1cnc(Sc2ccncn2)c([N+](=O)[O-])c1`, the growth is -44.4% (active).

As to `CC(=O)OC(C)c1cccc(C#N)c1` (stereo not given), the growth was 105%.

With `COc1cc(OC)c(/C=C/S(=O)(=O)Cc2ccc(OC)c(N)n2)c(OC)c1`, the growth is 13.5%.

With `CS(=O)(=O)Nc1cc(-c2cc3ncc(C#N)c(Nc4ccc(Oc5ccccc5)c(Cl)c4)c3s2)cnc1Cl`, the growth was 43.3%.

Consider `C=CCNC(=O)Cc1c(-c2ccc(OC)cc2)oc2c(OC)c3c(c(OC)c12)OCO3`, for which the growth was 94.9%.
